From PubChem BioAssay AID1210 (NMMLSC, 2008)
Calls of active or inactive are those of the source.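 How the source made its calls: active means blocks over 70% of labeled estradiol binding at 10 µM, or over a set limit at 100 nM; inactive means the rest.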

Molecular target: Estrogen receptor beta (Homo sapiens) (UniProt Q92731)
Assay: ERbeta ligand binders by competition, primary screen, cell-based, Cos7 ERbeta-GFP, flow cytometry (AID 1210);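 further: 0% = DMSO vehicle wells and 100% = complete loss of labeled estradiol signal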
Conditions: fluorescent estrogen binding, stronger effect = higher value
[1] = ligand binding inhibition, at 0.1 µM

Chain of Estrogen receptor beta (Homo sapiens) (Q92731 whole entry, looked up): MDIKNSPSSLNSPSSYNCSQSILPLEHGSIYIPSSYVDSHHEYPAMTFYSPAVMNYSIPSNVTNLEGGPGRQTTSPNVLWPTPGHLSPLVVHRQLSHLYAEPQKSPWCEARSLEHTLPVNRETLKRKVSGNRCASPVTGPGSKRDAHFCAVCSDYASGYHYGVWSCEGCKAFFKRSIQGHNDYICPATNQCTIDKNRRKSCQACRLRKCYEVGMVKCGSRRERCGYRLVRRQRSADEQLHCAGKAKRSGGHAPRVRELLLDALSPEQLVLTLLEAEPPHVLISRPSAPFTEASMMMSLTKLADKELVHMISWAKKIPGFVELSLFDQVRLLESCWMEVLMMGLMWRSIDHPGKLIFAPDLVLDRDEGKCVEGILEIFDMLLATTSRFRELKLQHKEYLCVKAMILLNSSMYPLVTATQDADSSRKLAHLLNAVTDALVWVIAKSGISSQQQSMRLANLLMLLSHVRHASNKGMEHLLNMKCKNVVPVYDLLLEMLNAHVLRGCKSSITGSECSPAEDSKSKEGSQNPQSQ

| Structure (SMILES) | inhibition (at 10 µM) | inhibition [1] [%] |
| --- | --- | --- |
| COC(=O)c1[nH]c2ccc(C)cc2c1NC(=O)CN1CCCc2ccccc21 | 56% (inactive) | 26 |
| Cc1occc1C(=O)NCc1cccc(CNC(=O)c2ccoc2C)c1 | 2% (inactive) | 10 |
| Oc1ccccc1-c1nnc(SCCN2CCOCC2)n1Cc1ccccc1 | 32% (inactive) | 41 |
| CC(C)c1ccc2c(c1)[C@H]1OCC[C@H]1[C@@H](c1cccs1)N2 | 0% (inactive) | 36 |
| O=C(O)c1cc(Cl)c2c(c1)[C@@H]1C=CC[C@@H]1[C@H](c1ccc(S(=O)(=O)N3CCOCC3)cc1)N2 | 45% (inactive) | 8 |
| O=C(Nc1cc(C(F)(F)F)ccc1N1CCOCC1)C1Cc2ccccc2CN1C(=O)c1ccco1 (stereo not drawn) | 73% (active) | 13 |
| Cn1nc([N+](=O)[O-])c2c(-c3nc4ccccc4s3)c(N)n(C3CCCCC3)c2c1=O | 18% (inactive) | 34 |
| O=C1c2ccccc2C(=O)N1/N=C/c1ccc(O)c(O)c1 | 58% (inactive) | 54 |
| O=c1oc2ccccc2cc1-c1ccc(O)cc1O | 42% (inactive) | 21 |
| c1coc(-c2nnc3sc(Cc4cccs4)nn23)c1 | 5% (inactive) | 53 |
| CC1=C(SCCC#N)S/C(=C2\SC(C)=C(SCCC#N)S2)S1 | 49% (inactive) | 11 |
| Cc1ccc(-n2c(SCC(=O)NNC(=S)Nc3ccccc3)nc3ccccc3c2=O)cc1 | 34% (inactive) | 4 |
| Cc1cc(C)n2nc(SCc3cc(=O)oc4cc(O)ccc34)nc2n1 | 19% (inactive) | 19 |
| CC1CC(C(F)(F)C(F)(F)F)n2nc(C(=O)O)cc2N1 (stereo not drawn) | 58% (inactive) | 27 |
| COC(=O)c1ccc2c(=O)n(CCCCCC(=O)NCc3ccc4c(c3)OCO4)c(=O)[nH]c2c1 | 68% (inactive) | 20 |
| O=C(Nc1ccc(O)cc1C(=O)O)c1ccc2c(c1)C(=O)N(Cc1ccco1)C2=O | 52% (active) | 72 |
| C/C=C(/C(=C/C)c1ccc(O)cc1)c1ccc(O)cc1 | 55% (active) | 85 |
| O=C(c1cc2c(s1)CCC2)N1CCN(c2ccccc2)CC1 | 52% (inactive) | 7 |
| CCOc1ccc(CC2S/C(=N/c3ccccn3)NC2=O)cc1 (stereo not drawn) | 16% (inactive) | 15 |
